Assay results published in PubChem BioAssay (NCI).
This is part of a sample that, as a whole, favours compounds with a hit. Of some 83,000 tested, about 20% had one in any assay.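 How to read the values: 0–100, growth inhibition (40 = 60% inhibited); 0, no net growth; -100 to 0, cell death (-40 = 40% of starting cells died; -100 = all dead).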 Values without a mark were called inactive. The source made the active and inactive calls. Rule for the calls: active = growth percent below 10; inactive = the rest.

Test system: MDA-MB-468 breast
Assay: NCI-60 one-dose screen, 48 h (100 = growth as untreated, 0 = no growth, -100 = all killed)
Details: 10 µM unless noted

| SMILES | growth |
| --- | --- |
| CC1=C/C(=N\N=C2/C=C(C)CC(C)(C)C2)CC(C)(C)C1 | 98.5% |
| COc1c(O)cc2oc3cc(O[C@@H]4OC(C)[C@@H](O)[C@H](O)C4O)c(CC=C(C)C)c(O)c3c(=O)c2c1CC=C(C)C (stereo not given in full) | 82.5% |
| CCCCCc1ccnc(CC(=O)c2ccc(OC)cc2)c1 | 65.5% |
| CCOC(=O)C1OC1c1ccccc1 (stereo not given) | 106% |
| O=[N+]([O-])c1ccc(NC(=S)NNC(=S)Nc2ccc(F)cc2)cc1 | 74.6% |
| COc1ccc(OC)c(-c2c(C#N)c(-c3ccc(Cl)cc3)nc3c2c(-c2ccccc2)nn3-c2ccccc2)c1 | 103% |
| C/C(=C(/c1ccc(O)cc1)c1ccc(Cl)cc1)c1ccccc1 | -71.9% (active) |
| O=C(O)c1ccc(Cl)cc1Nc1ccc(F)cc1 | 27.9% |
| O=C1NC(=O)C(Cn2cnc3ccccc32)N1 (stereo not given) | 99% |
| COc1ccc(NCc2cn(-c3ccc(C(=O)O)cc3)nc2-c2cc(C(F)(F)F)cc(C(F)(F)F)c2)cc1 | 112% |
| OC(c1ccccc1)C(NCc1ccccc1)c1ccccc1 (stereo not given) | 95.4% |
| NCCNc1ccc([N+](=O)[O-])cc1 | 110% |
| COC(=O)c1cc(=O)nc(N/N=C/c2ccccc2O)s1 | 98% |
| COc1ccc(C(=O)c2cc3c(N)c(C(=O)Nc4cccc5ccccc45)sc3nc2C)cc1 | -0.26% (active) |
| CC(C)[C@@H](C)/C=C/[C@@H](C)[C@H]1CCC2=C3C=CC4=CC(=O)CC[C@]4(C)[C@H]3CC[C@@]21C | 97.3% |
| O=C(N/N=C/c1ccccc1O)C(=O)Nc1ccc(F)cc1 | 33% |
| FC(F)c1nc2ccccc2n1-c1nc(N2CCOCC2)nc(N2CCOCC2)n1 | -43.2% (active) |
| CN(C)c1ccc(/C=C(\C#N)c2cc3ccccc3[nH]2)cc1 | -3.07% (active) |
| Cc1c2ccncc2c(C)c2c1c1cc(CO)ccc1n2C | -46.1% (active) |
| O=S(=O)(NCCNc1cc(-c2cn(-c3ccccc3)nc2-c2cccc(O)c2)ccn1)c1ccc(Cl)cc1 | -24.6% (active) |

| SMILES | growth |
| --- | --- |
| Cc1ccc(S(=O)(=O)N2CCc3ccc(O)c4c3C2CCc2ccccc2-4)cc1 (stereo not given) | 106% |
| COc1ccc(-c2ccc(-c3ccc(C(=N)N)s3)s2)cc1Cl | -12.5% (active) |
| COc1ccc(Cn2cc(C(=O)N=Nc3c(O)[nH]c4ccc(Br)cc34)nn2)cc1 | 96.8% |
| CCc1c(C)c2cc3nc(NCc4ccccc4)oc3c(C)c2oc1=O | 68.2% |
| N=c1c2c(-c3ccccc3)c(-c3ccccc3)oc2ncn1NC(=O)c1cccnc1 | 105% |
| c1ccc2c(c1)OC1OC2Oc2ccccc21 | 97.5% |
| COC(=O)CCC1=C(C)/C(=C/c2[nH]c(-c3ccc[nH]3)cc2OC)N=C1C | 45.2% |
| Cc1cc(S(=O)(=O)N(C)C)cc(NCC(=O)NC(=O)NCC(C)C)c1C | 104% |
| O=C(N/N=C\c1ccc(Cl)cc1)C(=O)N/N=C\c1ccc(Cl)cc1 | 124% |
| COc1ccc(NC(=O)[C@@H]2C[C@H]2c2ccccc2)c(C(N)=O)c1 | 101% |
| COc1cc(-c2cc(/C=C/C(=O)c3ccc4c(c3)OCO4)[nH]n2)cc(OC)c1OC | -4.54% (active) |
| Cc1ccc(/C=C/C(=O)c2cccc(OCCCOc3cccc(C(=O)/C=C/c4ccc(C)cc4)c3)c2)cc1 | 89.9% |
| CC(=O)CCS(=O)c1ccccc1 (stereo not given) | 104% |
| CC(C)c1ccccc1NC(=O)N1CCC(C(C)C)CC1 | 99.8% |
| C=C(C)[C@@H]1CC[C@]2(COC(C)=O)CC[C@]3(C)[C@H](CC[C@@H]4[C@@]5(C)CCCN(C(C)=O)C(C)(C)[C@@H]5CC[C@]43C)[C@@H]12 | -49.5% (active) |
| COc1cc(-c2nn(-c3cccc(NC(=O)Nc4cccc(C(F)(F)F)c4)c3)cc2-c2ccncc2)ccc1Cl | -27.6% (active) |
| CCN(CC)CCCC(C)Nc1cc(-c2ccc(C(F)(F)F)cc2)c(C#N)c2nc3ccccc3n12 (stereo not given) | -23.6% (active) |
| COc1ccccc1-n1cc(C#N)c(N)c1C(=O)c1ccc(C)cc1 | 46.2% |
| COc1ccc2[nH]cc(C(c3ccc(Cl)cc3)N3CCCC3)c2c1 (stereo not given) | 84% |
| NS(=O)(=O)c1cccc(Nc2nc(SCC(=O)c3ccc(Cl)cc3)nc3c2CCC3)c1 | 79.8% |
